Reference: PubChem BioAssay AID1159580 (chemical genetic matrix, 2015)
About 2,000 (36%) of roughly 5,500 compounds were called active. Roughly 18% stayed inconclusive and do not appear here. Rule as the data show it: active = normalized growth mostly below about 0.91 (no sharp cut-off); inconclusive = no clear call, values can overlap the other calls; inactive = mostly above about 0.92. This is one part of the list.

Test: chemical genetic growth profiling, strain panel (AID 1159580);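 also: tested at 20 µM; growth read once vehicle control cultures reached saturation at 30 °C; 1 = growth at the plate median or of vehicle wells; lower values mean less growth of the strain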
Details: S. cerevisiae deletion strains, growth OD
[1] = locus YAL040C, strain CLN3, stronger effect = lower value
[2] = locus YCL061C, strain MRC1 (second series), stronger effect = lower value
[3] = locus YDR363W, strain ESC2, stronger effect = lower value
[4] = locus YER002W, strain NOP16, stronger effect = lower value
[5] = locus YJR075W, strain HOC1, stronger effect = lower value
[6] = locus YMR263W, strain SAP30, stronger effect = lower value
[7] = locus YMR307W, strain GAS1, stronger effect = lower value
[8] = locus YNL128W, strain TEP1, stronger effect = lower value
[9] = locus YNL175C, strain NOP13, stronger effect = lower value
[10] = locus YNL197C, strain WHI3, stronger effect = lower value
[11] = locus YNL224C, strain SQS1, stronger effect = lower value
[12] = locus YOR083W, strain WHI5 (second series), stronger effect = lower value
[13] = locus YAL013W, strain DEP1, stronger effect = lower value
[14] = locus YGR078C, strain PAC10, stronger effect = lower value
[15] = locus YPL241C, strain CIN2, stronger effect = lower value

Measured: normalized growth

S=C(NC1CCCCC1)N1CCC(c2cnc[nH]2)CC1
inactive: [1] 1.01 | [2] 0.998 | [3] 1.01 | [4] 0.994 | [5] 1 | [6] 1.01 | [7] 0.996 | [8] 0.984 | [9] 1 | [10] 0.974 | [11] 0.986 | [12] 1.02 | locus YPL055C, strain LGE1, stronger effect = lower value 0.993

Cc1cccc(/C=C/c2ccccc2)n1
inactive: [13] 1 | [1] 0.984 | [2] 1.01 | [3] 1.04 | [4] 0.975 | [14] 1.01 | [7] 0.995 | locus YNL153C, strain GIM3, stronger effect = lower value 0.93 | [9] 0.963 | [10] 0.986 | [11] 0.989 | [12] 0.923 | [15] 1.02

CC(COc1ccc(/C=C/c2ccccc2)cc1)[N+](C)(C)C (stereo not drawn)
inactive: [13] 0.942 | [1] 1.02 | [2] 0.982 | [3] 0.914 | [4] 0.989 | [14] 0.99 | [6] 1.01 | [7] 0.994 | [8] 1.03 | [9] 0.999 | [10] 0.996 | [15] 0.98
active: locus YDR150W, strain NUM1, stronger effect = lower value 0.926 | [5] 0.878 | [11] 1.12 [resistant] | [12] 0.816

OC(COc1ccc(F)cc1)(c1ccccc1)c1ccccc1
inactive: locus YAR019C, strain CDC15, stronger effect = lower value 0.955 | locus YBL105C, strain PKC1, stronger effect = lower value 0.953 | locus YBR135W, strain CKS1, stronger effect = lower value 0.965 | locus YBR136W, strain MEC1, stronger effect = lower value 0.968 | locus YBR160W, strain CDC28, stronger effect = lower value 0.951 | locus YDL017W, strain CDC7, stronger effect = lower value 0.955 | locus YDL028C, strain MPS1, stronger effect = lower value 0.977 | locus YDL101C, strain DUN1, stronger effect = lower value 0.939 | locus YDL108W, strain KIN28, stronger effect = lower value 0.982 | locus YDL132W, strain cdc53, stronger effect = lower value 0.955 | locus YDL214C, strain PRR2, stronger effect = lower value 0.964 | locus YDR052C, strain DBF4, stronger effect = lower value 0.965 | locus YDR054C, strain cdc34, stronger effect = lower value 0.949 | locus YDR226W, strain ADK1, stronger effect = lower value 0.955 | locus YDR477W, strain SNF1, stronger effect = lower value 0.985 | locus YER123W, strain YCK3, stronger effect = lower value 0.969 | locus YER133W, strain GLC7, stronger effect = lower value 0.993 | locus YFL009W, strain cdc4, stronger effect = lower value 0.954 | locus YFL029C, strain CAK1, stronger effect = lower value 0.957 | locus YFR003C, strain YPI1, stronger effect = lower value 0.961 | locus YFR019W, strain FAB1, stronger effect = lower value 0.974 | locus YFR028C, strain CDC14, stronger effect = lower value 0.964 | locus YGR040W, strain KSS1, stronger effect = lower value 0.998 | locus YGR052W, strain FMP48, stronger effect = lower value 1.1 | locus YGR092W, strain DBF2, stronger effect = lower value 0.939 | locus YHR030C, strain SLT2, stronger effect = lower value 1.14 | locus YHR079C, strain IRE1, stronger effect = lower value 1.09 | locus YHR082C, strain KSP1, stronger effect = lower value 1.1 | locus YHR205W, strain SCH9, stronger effect = lower value 0.977 | locus YIL147C, strain SLN1, stronger effect = lower value 0.966 | locus YJL095W, strain BCK1, stronger effect = lower value 1.1 | locus YJL128C, strain PBS2, stronger effect = lower value 0.913 | locus YJL157C, strain FAR1, stronger effect = lower value 0.968 | locus YJR016C, strain ILV3, stronger effect = lower value 0.959 | locus YJR066W, strain TOR1 (second series), stronger effect = lower value 1.01 | locus YJR066W, strain TOR1, stronger effect = lower value 1.15 | locus YKL048C, strain ELM1, stronger effect = lower value 0.95 | locus YKL067W, strain YNK1, stronger effect = lower value 0.961 | locus YKL101W, strain HSL1, stronger effect = lower value 0.962 | locus YKL193C, strain SDS22, stronger effect = lower value 0.959 | locus YKL203C, strain TOR2, stronger effect = lower value 1.07 | locus YLR113W, strain HOG1, stronger effect = lower value 0.971 | locus YLR133W, strain CKI1, stronger effect = lower value 0.955 | locus YLR403W, strain SFP1, stronger effect = lower value 0.983 | locus YML070W, strain DAK1, stronger effect = lower value 0.973 | locus YMR001C, strain CDC5, stronger effect = lower value 0.954 | locus YMR205C, strain PFK2 (second series), stronger effect = lower value 0.968 | locus YMR277W, strain FCP1, stronger effect = lower value 0.961 | locus YNL006W, strain LST8, stronger effect = lower value 0.97 | locus YNL020C, strain ARK1, stronger effect = lower value 0.959 | locus YNL161W, strain CBK1, stronger effect = lower value 0.958 | locus YNL183C, strain NPR1, stronger effect = lower value 1.12 | locus YNL207W, strain RIO2, stronger effect = lower value 0.971 | locus YNL222W, strain SSU72, stronger effect = lower value 0.962 | locus YNL307C, strain MCK1 (second series), stronger effect = lower value 0.961 | locus YOL078W, strain AVO1, stronger effect = lower value 0.967 | locus YOL136C, strain PFK27, stronger effect = lower value 0.98 | locus YOR061W, strain CKA2, stronger effect = lower value 0.969 | locus YOR119C, strain RIO1, stronger effect = lower value 1.02 | locus YOR231W, strain MKK1, stronger effect = lower value 1.06 | locus YOR329C, strain SCD5, stronger effect = lower value 0.956 | locus YPL031C, strain PHO85, stronger effect = lower value 0.985 | locus YPL153C, strain RAD53, stronger effect = lower value 1 | locus YPL204W, strain HRR25, stronger effect = lower value 0.991 | locus YPL209C, strain IPL1, stronger effect = lower value 0.956 | locus YPL256C, strain CLN2, stronger effect = lower value 1.02 | locus YPR025C, strain CCL1, stronger effect = lower value 0.954 | locus YPR106W, strain ISR1, stronger effect = lower value 0.954 | locus YPR111W, strain DBF20, stronger effect = lower value 0.949 | strain NNK1, stronger effect = lower value 0.956 | strain TSCII, stronger effect = lower value 0.957
